# Compound activity deposited in PubChem BioAssay by Sanford-Burnham Center for Chemical Genomics.
# MLLE-PAM2 inh – blocks PAM2 peptide binding to the PABP1 MLLE domain. 360,000 tested, 0.36% active. inhibition, % at 20 µM. AID 588489. GST-MLLE / FITC-PAM2 fluorescence polarization; in the data active means inhibition above about 35%, passing the limit was not always enough;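 further: plate controls were DMSO wells with GST-MLLE for no effect and wells lacking GST-MLLE protein for full effect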
# A3G deaminase – APOBEC3G (human) deaminase inhibition. Q9HC16. recombinant A3G, ssDNA deamination FAM/TAMRA fluorescence. inhibition, % at 20 µM. 330,000 tested, 0.28% active;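 active means inhibition of at least 40% at 20 µM, with no more than 30% in the related APOBEC3A deaminase screen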;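 further: plate controls were DMSO wells with A3G for no effect and wells lacking A3G enzyme for full effect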
# PABP polyA inh – PABP-poly(A) binding inhibition; 290,000 tested, 1% active; PABP-poly(A) RNA binding, fluorescence polarization; P11940; calls only at 35 µM;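 further: calls also rest on retests at 20 µM and on dose response follow-up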
# eIF4H FP inh – inhibitors of RNA binding by human eIF4H. 290,000 tested, 0.94% active. Q15056. eIF4H fluorescence polarization binding assay. inhibition, % at 35 µM;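 further: calls also rest on retests at 20 µM and on dose response follow-up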
# APOBEC3A inh – blocks human APOBEC3A ssDNA deamination; P31941; recombinant A3A, FAM/TAMRA ssDNA deamination fluorescence; inhibition, % at 20 µM; 330,000 tested, 0.41% active; AID 493011;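 active means at least 40% inhibition at 20 µM here, with at most 30% in a related deaminase screen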;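 further: plate controls were A3A with DMSO for no effect and wells lacking A3A enzyme for full effect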
# Target sequence (P31941 whole entry, looked up): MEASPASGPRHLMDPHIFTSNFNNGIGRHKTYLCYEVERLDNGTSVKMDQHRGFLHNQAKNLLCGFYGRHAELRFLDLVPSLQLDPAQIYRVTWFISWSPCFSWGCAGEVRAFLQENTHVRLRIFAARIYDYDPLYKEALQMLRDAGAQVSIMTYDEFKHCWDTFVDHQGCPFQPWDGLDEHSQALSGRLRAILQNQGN
# PHOSPHO1 block – blocks human PHOSPHO1 phosphatase activity; inhibition, % at 13.3 µM; Q8TCT1; 290,000 tested, 1.1% active; AID 1565; recombinant PHOSPHO1, absorbance phosphatase assay; in the data active means inhibition above about 60%
# Target sequence (Q8TCT1 whole entry, looked up): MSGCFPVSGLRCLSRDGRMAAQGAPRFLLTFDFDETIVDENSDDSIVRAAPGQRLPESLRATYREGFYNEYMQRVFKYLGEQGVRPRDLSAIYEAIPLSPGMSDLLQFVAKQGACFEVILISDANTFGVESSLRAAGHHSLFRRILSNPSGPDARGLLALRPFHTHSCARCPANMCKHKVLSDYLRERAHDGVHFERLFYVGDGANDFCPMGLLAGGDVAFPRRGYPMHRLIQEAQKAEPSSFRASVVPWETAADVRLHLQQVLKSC
# A3G conf – APOBEC3G (human) deaminase inhibition, confirmed; shares compounds with A3G deaminase; recombinant A3G ssDNA deaminase, UDG/FAM-TAMRA fluorescence; inhibition, % at 20 µM; 890 tested, 72% active;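 active means inhibition reaching a set limit in any replicate at 20 µM, the limit being 80% of the first screen's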
# UDG A3G counter – inhibits E. coli UDG, flagging false APOBEC3G inhibitors; AID 504715; 710 tested, under 10 active; inhibition, % at 20 µM; shares compounds with A3G deaminase; UDG counterscreen, FAM/TAMRA oligo fluorescence;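 active means compounds giving 40% or more inhibition at 20 µM in any one of the three replicates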;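 further: plate controls were DMSO wells with UDG and oligo for no effect and DMSO wells lacking both for full effect; inhibitors lower the FAM signal released by uracil excision and alkaline cleavage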
# * hit, by the source's call; i = inactive; . = not tested or not shown; + = active, no number. Compounds with a hit are over-represented: about 2.6% of the library has one in this group of screens. Unless noted, how the calls were made is not given here.
SMILES,MLLE-PAM2 inh,A3G deaminase,PABP polyA inh,eIF4H FP inh,APOBEC3A inh,PHOSPHO1 block,A3G conf,UDG A3G counter
CSCC[C@H](NC(=O)[C@@H]1CSC2c3ccccc3C(=O)N21)C(=O)N1CCC[C@H]1CO (stereo not given in full),15.6,-9.4,i,-4.0,-3.9,34.3,.,.
CCOC(=O)c1sc(NC(=O)C(C)C)c(C#N)c1C,31.1,57.3*,i,6.7,3.0,-67.2,63.5*,-2.9
O=C(Nc1n[nH]c(=S)s1)c1ccco1,26.6,82.7*,i,-4.0,-2.8,30.6,88.4*,-2.6
Cc1[nH]c(=S)c(C#N)c(C)c1CCC#N,10.5,64.6*,i,-1.9,-5.0,-25.3,90.2*,-4.8
O=C(CN1CCCCCC1)Nc1cc([N+](=O)[O-])ccc1Cl,9.0,1.7,i,0.7,2.1,2.2,.,.
CCc1ccc(C(c2c(C)nn(-c3ccccc3)c2N)c2c(C)nn(-c3ccccc3)c2N)cc1,7.8,-12.7,i,10.6,-3.0,-10.5,.,.
CC(=O)Nc1ccc(S(=O)(=O)NNC(=O)c2cccc(Cl)c2)cc1,30.7,75.6*,i,-7.2,1.9,21.4,-3.4,.
COc1ccc(NCc2ccc(OC)c(Cn3ccnc3)c2)c(OC)c1,-6.6,-8.3,i,-9.3,-3.5,.,.,.
CCc1cc2cc(C)cc(C)c2[nH]c1=S,2.8,49.1*,i,-2.3,2.2,-3.0,+,-2.9
Cc1nn(CCc2n[nH]c(=S)n2-c2ccc(F)c(Cl)c2)c(C)c1[N+](=O)[O-],-6.8,15.1,i,-4.1,-3.2,-9.4,.,.
Cc1cc(C)c(-c2csc(NC(=O)C3=NN(c4ccccc4)C(=O)CC3)n2)c(C)c1,-16.8,-1.6,i,-6.3,9.3,-9.7,.,.
CC1(C(=O)Nc2ccc(Cl)c(Cl)c2)CCN1Cc1ccccc1OC(F)F (stereo not given),-14.5,.,.,.,.,.,.,.
Cc1ccc(CNC(=O)CSc2nc3ccsc3c(=O)n2Cc2ccccn2)cc1,3.3,-5.0,i,-12.1,-2.2,5.4,.,.
CCCCn1c(-c2nn(C)c(C)c2Cl)n[nH]c1=S,3.9,40.5*,i,0.2,-4.3,7.7,77.7*,-4.7
CC(C)(C)c1ccc(CC(=O)N2CCC2(C)C(=O)NS(=O)(=O)c2ccccc2)cc1 (stereo not given),1.6,.,.,.,.,.,.,.
Cc1cc(C)c(NS(=O)(=O)c2ccccc2)c(C)n1,10.1,.,.,.,.,.,.,.
Cc1cccc(N2C(=O)C(O)=C(C(=O)c3cccs3)C2c2ccc(Cl)cc2)n1 (stereo not given),13.2,-10.3,i,7.2,-3.5,37.1,.,.
CC(C)OC(=O)c1ccc2nc3ccccc3nc2c1,3.3,63.8*,i,-9.6,-0.8,15.6,-2.0,1.5
Cc1onc(-c2ccccc2)c1C(=O)NCCc1ccncc1,0.8,-10.2,i,2.3,-3.2,41.4,.,.
N#Cc1ccc(N=c2ssnc2Cl)cc1,24.0,73.1*,i,-5.6,-2.1,-88.5,91.5*,-3.2
C=CCn1c(N)c(C(=O)NCCC2=CCCCC2)sc1=S,31.8,47.2*,i,-6.8,1.8,76.6*,8.0,.
COc1cc(N=c2ssnc2Cl)cc(OC)c1OC,14.0,72.2*,i,4.4,-0.2,-66.9,92.9*,0.3
NC(=O)c1c(NC(=O)C2CCCO2)sc2c1CCCC2 (stereo not given),0.1,40.2*,i,10.7,5.2,13.2,25.9,.
CCOC(=O)c1ccc(N=c2ssnc2Cl)cc1,18.8,65.6*,i,1.0,4.7,77.2*,78.6*,0.2
CCC(=O)NC1=C(Cl)C(=O)C(NC(=O)CC)=C(Cl)C1=O,36.7,86.6*,i,2.2,-4.0,7.2,95.7*,-2.0
Cn1c(-c2sc3ccccc3c2Cl)n[nH]c1=S,-1.4,41.0*,i,-8.1,-3.3,94.5*,63.5*,-2.2
O=C(COC(=O)c1ccc2c(c1)OCCO2)NC1CCCCC1,4.6,-4.8,.,.,-1.5,.,.,.
COC(=O)c1ccc2c(=O)n(NC(C)=O)c(=S)[nH]c2c1,21.5,-5.2,i,-3.2,-3.2,11.4,.,.
